“And” between values parts separate entries of the source, which are not always exact repeats. Equal values may be shown once. The source made the active and inactive calls. Cut-off read from the data, not from the text of the source, unless noted: active = parasite load remaining mostly below about 12% (no sharp cut-off); inactive = mostly above about 10%.

Test [1] is described as follows: compounds altering viability of human ES cells (AID 493140; call rule not given here;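 note: cells exposed to compounds for four days before counting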). Particulars: human embryonic stem cell survival screen; stronger effect = higher value.
The nature of test [2]: P. berghei load reduction in hepatocytes – cell-based, HepG2, luciferase luminescence, HepG2 viability, primary screen (AID 624349).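 Note: 100% = mean of DMSO negative control wells on the same plate.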 To be noted: P. berghei liver stage in HepG2, luciferase luminescence, concentration not given here; parasite load remaining: stronger effect = lower value; viability: measured here: HepG2 viability without parasites.
Test [3] in a line: Wnt pathway potentiators raising nuclear beta-catenin – imaging, WNT3A-conditioned medium, mouse C2C12, NPC library, primary screen (AID 1117326; in the data active = nuclear beta-catenin stimulation mostly above about 4.2%, no sharp cut-off; inactive = mostly below about 10%). To be noted: stronger effect = higher value.
A short description of test [4]: stimulators of insulin release from INS-1E, primary screen, cell-based, 5 mM glucose, NPC library (AID 1117329;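 active = compound raises insulin release from rat beta cells at 5 mM glucose, no numeric limit stated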). To be noted: rat INS-1E insulin secretion, at 10 µM, stronger effect = higher value.
The nature of test [5]: growth inhibition of GSK3B-pretreated HCT116 cells – cell-based, CellTiter-Glo, 0.2 to 20 µM (AID 1117336;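 active = compounds lowering colon cancer cell viability after pretreatment blocking the GSK3B kinase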). Particulars: HCT116 viability after GSK3B inhibitor, at 20 µM, stronger effect = higher value.
Test [6] in a line: inhibition of endothelial tube formation, primary screen, imaging, VEGF stimulated, CD31 staining, tube area, NPC library (AID 1117340;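 active = compound that reduces growth-factor-driven endothelial tube area in a mixed cell culture, no cutoff stated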). To be noted: VEGF-stimulated ADSC/ECFC co-culture, at 10 µM, stronger effect = higher value.
A short description of test [7]: GLP1 release stimulators, primary, NCI-H716, NPC library (AID 1117341;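 active = compound raises GLP1 secretion from the human gut endocrine cells, with no numeric limit stated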). To be noted: NCI-H716 cells, at 10 µM, stronger effect = higher value.
The nature of test [8]: HCT116 colon cancer cell growth inhibition, primary screen, CellTiter-Glo luminescence, NPC library (AID 1117342;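 active = compounds that lower survival of HCT116 colon cancer cells in the luminescence readout, no numeric limit stated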). To be noted: at 20 µM (top of the series).
Test [9] in a line: reduced SW480 viability measured with CellTiter-Glo, NPC library, primary (AID 1117343;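 active = compounds that lower viability of the colon cancer cells in the luminescence readout, with no numeric limit stated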). Particulars: CellTiter-Glo luminescence; at 20 µM (top of the series) unless noted.
Test [10] in a line: NPC library primary testing for decreased DLD-1 cell viability via CellTiter-Glo (AID 1117346;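 active = compounds that lower survival of DLD-1 colon cancer cells in the luminescence readout, no cutoff given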). Particulars: DLD-1 viability, CellTiter-Glo luminescence; at 20 µM (top of the series).
Test [11] can be described thus: EMT-state selective cytotoxicity in co-culture – imaging, PC-3E GFP, TEM4-18 mCherry, primary screen (AID 1345086;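 active = compounds killing one labelled cell type while sparing the other, by normalised counts and ratio limits, not self-fluorescent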;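 for all read-outs here: cells exposed to compound for 72 h before imaging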;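 for red/green cell ratio (normalised): normalised mesenchymal count divided by normalised epithelial count so high means epithelial killing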). To be noted: PC-3E GFP / TEM4-18 mCherry co-culture, imaging cell counts, at 1 µM; for red/green cell ratio (normalised): actives lie on both sides, counts scaled to control wells, 1 = unselective.
Test [12] in a line: viability loss with induced miR-34 in A549 – imaging, A549 dox-inducible miR-34, nuclei and caspase counts, primary screen (AID 1347080;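 active = compounds whose cell count with miR-34 switched on is under 0.7 times the count with it off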). To be noted: A549 miR-34 inducible, Hoechst nuclei count, 48 h.
The nature of test [13]: MELAS cybrid and Rieske KO viability enhancers – cell-based, MELAS cybrids, Rieske KO mouse fibroblasts, CellTiter-Glo, primary screen (AID 1508586;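 active = mean z-score across replicates of 1.96 or higher in either the MELAS or the Rieske mutant cell line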;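 note: z relative to plate mean and SD of compound and empty wells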). To be noted: low glucose.
Test [14] has as its target NAD(+) hydrolase SARM1 (Homo sapiens) (UniProt Q6SZW1). Description: blocking NAD cleavage by SARM1 SAM-TIR – cell lysate, NAD-Glo luminescence (AID 1508614;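 active = compound whose remaining NAD level is above about 45 nM, limit read from the data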;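 note: higher remaining NAD means stronger inhibition of SARM1 NADase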). Particulars: SAM-TIR HEK293T lysate NADase, at 1 µM, stronger effect = higher value.
Where [15] appears, read: measured here: epithelial PC-3E GFP cell survival.
Where [16] appears, read: measured here: mesenchymal TEM4-18 mCherry cell survival.
[17] abbreviates: stronger effect = lower value, cell number ratio, induced over uninduced.
Where [18] appears, read: measured here: relative caspase fold change +Dox/-Dox.
Setting [19] is: measured here: total cells with miR-34 induction, stronger effect = lower value.
The mark [20] stands for this setting: measured here: total cells without miR-34 induction.
Where [21] appears, read: MELAS cybrid survival, CellTiter-Glo 48 h, stronger effect = higher value.
[22] abbreviates: Rieske KO mouse fibroblast survival, CellTiter-Glo 72 h.

NAD(+) hydrolase SARM1 (Homo sapiens), sequence (Q6SZW1 whole entry, looked up): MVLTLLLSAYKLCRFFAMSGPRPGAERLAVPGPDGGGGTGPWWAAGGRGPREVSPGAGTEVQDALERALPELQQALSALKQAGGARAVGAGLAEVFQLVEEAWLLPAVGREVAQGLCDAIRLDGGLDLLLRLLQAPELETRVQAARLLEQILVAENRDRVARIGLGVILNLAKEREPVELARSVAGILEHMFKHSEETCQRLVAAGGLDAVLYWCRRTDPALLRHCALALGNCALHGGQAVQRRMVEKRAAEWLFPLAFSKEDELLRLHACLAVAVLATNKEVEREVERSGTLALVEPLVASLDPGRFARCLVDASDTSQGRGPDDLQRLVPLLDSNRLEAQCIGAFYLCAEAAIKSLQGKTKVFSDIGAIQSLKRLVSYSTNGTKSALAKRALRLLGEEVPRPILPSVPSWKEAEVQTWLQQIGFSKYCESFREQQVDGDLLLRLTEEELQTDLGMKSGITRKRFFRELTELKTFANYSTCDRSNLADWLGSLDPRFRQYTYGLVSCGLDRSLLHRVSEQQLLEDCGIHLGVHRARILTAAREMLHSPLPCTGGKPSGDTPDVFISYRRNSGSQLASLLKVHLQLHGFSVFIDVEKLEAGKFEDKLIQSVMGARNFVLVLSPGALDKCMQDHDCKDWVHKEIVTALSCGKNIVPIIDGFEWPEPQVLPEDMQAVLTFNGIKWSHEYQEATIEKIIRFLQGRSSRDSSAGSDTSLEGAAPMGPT

For `O=C(Nc1ccccc1)OCC(CN1CCCCC1)OC(=O)Nc1ccccc1` (configuration not stated), the survival in test [1] is 16 (inactive). In addition, the parasite load remaining in [2] is 59.3% (inactive) and 41.7% (inactive) and 36.2% (inactive). Besides, in [2], the viability is 79.1% and 91.5% and 107%. The nuclear beta-catenin stimulation in test [3] (at 10 µM) is -0.9% (inactive); in test [3] (stimulation, at 2 µM), -0.9%. For the same compound, in test [4], the insulin secretion stimulation is 14.9% (inactive). Further, the viability decrease in test [5] is 36.4% (inactive). In addition, the tube area decrease in test [6] was 1.6% (inactive). For the same compound, in [7], the GLP1 secretion stimulation is -0.5% (inactive). Further, the inhibition of viability in test [8] is 75.7% (active). The viability decrease (inhibition) in [9] was 65.2% (active); in test [10], 32.3% (inactive). In test [11], the red/green cell ratio (normalised) was 0.79 (inactive). In addition, the normalised cell number was determined as 1.18 in test [11] (setting [15]) and 0.92 in test [11] (setting [16]). Further, the fold change in test [12] (setting [17]) is 0.99 (inactive) and 0.916 (inactive); in test [12] (setting [18]), 1.08 and 5.69. For the same compound, the cell count in [12] (setting [19]) was 8030 and 11400; in test [12] (setting [20]) it was 8110 and 12500. The z-score in test [13] (setting [21]) was 0.475 (inactive); in test [13] (setting [22]), -0.0131. Moreover, the remaining NAD in [14] was 10 nM (inactive).
With `CCCCCCCCCCCCCCCC[N+](C)(C)CCN(Cc1ccc(OC)cc1)c1ncccn1`, in test [1], the survival is 0.417 (inactive). Also, the parasite load remaining in [2] was 24.3% (inactive). Further, in test [2], the viability was 77.4%. For the same compound, the nuclear beta-catenin stimulation is -5.4% (inactive) in test [3] (at 10 µM) and 0% in [3] (stimulation, at 2 µM). The insulin secretion stimulation in [4] was 2.9% (inactive). Besides, in test [5], the viability decrease is 100% (active). Besides, in test [6], the tube area decrease was 110% (active). In addition, the GLP1 secretion stimulation in test [7] was 79.6% (active). The inhibition of viability in [8] is 101% (active). Besides, the viability decrease (inhibition) in test [9] is 120% (active); in [10], 103% (active). For the same compound, in [11], the red/green cell ratio (normalised) was 0.95 (inactive). The values for the normalised cell number in test [11] (setting [15]) and in test [11] (setting [16]) were 1.06 and 1, respectively. Further, the fold change is 0.797 (inactive) in [12] (setting [17]) and 1.23 in test [12] (setting [18]). Further, the cell count in test [12] (setting [19]) was 4700; in [12] (setting [20]), 5900. In addition, the results for the z-score in test [13] (setting [21]) and in test [13] (setting [22]) were -2.42 (inactive) and 1.31, respectively. For the same compound, the remaining NAD in [14] is 10 nM (inactive).
In the case of `CC(C)(C)C(=O)C(Oc1ccc(Cl)cc1)n1ccnc1` (configuration not stated), the parasite load remaining in test [2] is 15% (inactive). For the same compound, in test [2], the viability was 70%. In addition, the nuclear beta-catenin stimulation in test [3] (at 10 µM) is 2.6% (inactive); in test [3] (stimulation, at 2 µM) it was 1.9%. For the same compound, the insulin secretion stimulation in test [4] is 2.5% (inactive). Also, in test [5], the viability decrease was 6.3% (inactive). Moreover, in test [6], the tube area decrease was 11.3% (inactive). For the same compound, the GLP1 secretion stimulation in test [7] was 7.4% (inactive). The inhibition of viability in [8] was 34.8% (inactive). The results for the viability decrease (inhibition) in [9] and in [10] were 27.1% (inactive) and 44.1% (inactive), respectively. For the same compound, the red/green cell ratio (normalised) in [11] is 0.92 (inactive). In addition, the normalised cell number in test [11] (setting [15]) came to 0.94; in [11] (setting [16]), 0.86. Also, the fold change in test [12] (setting [17]) was 0.911 (inactive) and 0.872 (inactive); in test [12] (setting [18]), 1.11 and 1.1. Moreover, the cell count in [12] (setting [19]) was 8350 and 8730; in test [12] (setting [20]) it was 9170 and 10000. Moreover, the z-score is -0.118 (inactive) and 0.2 (inactive) in test [13] (setting [21]); -0.278 and -0.284 in test [13] (setting [22]). Besides, the remaining NAD in test [14] is 10 nM (inactive).
On to `Cc1ncc(CO)c(CO)c1O`, for which the survival in test [1] is 7.67 (inactive). In test [2], the parasite load remaining is 121% (inactive) and 68.6% (inactive) and 52.2% (inactive). Besides, the viability in test [2] was 108% and 75.6% and 94.6%. Besides, the nuclear beta-catenin stimulation in test [3] (at 10 µM) is 0.1% (inactive); in [3] (stimulation, at 2 µM), 0.9%. Besides, in [4], the insulin secretion stimulation was -1.8% (inactive). In addition, the viability decrease in test [5] is 4.5% (inactive). For the same compound, in test [6], the tube area decrease is -14.1% (inactive). Moreover, the GLP1 secretion stimulation in [7] is 3.1% (inactive). Also, the inhibition of viability in test [8] was -18.3% (inactive). The viability decrease (inhibition) is 23.7% (inactive) in test [9] and 3.95% (inactive) in test [10]. Moreover, the red/green cell ratio (normalised) in [11] was 0.91 (inactive). For the same compound, the normalised cell number amounted to 1.07 in [11] (setting [15]) and 0.97 in test [11] (setting [16]). Moreover, the fold change is 0.859 (inactive) and 0.971 (inactive) and 0.904 (inactive) in test [12] (setting [17]); 1.28 and 0.606 and 6.28 in [12] (setting [18]). Moreover, the cell count in test [12] (setting [19]) was 9040 and 7900 and 12400; in test [12] (setting [20]) it was 10500 and 8140 and 13700. The z-score in test [13] (setting [21]) is -0.22 (inactive) and 0.248 (inactive); in [13] (setting [22]), -0.0864 and 0.109. Further, in test [14], the remaining NAD is 10 nM (inactive).

The values are drawn from PubChem BioAssay.
